{"source": "PubChem BioAssay AID1063", "about": "(University of Pittsburgh Molecular Library Screening Center, 2008)", "note": "Out of some 200,000 compounds screened, about 18,000 (9%) were called active. The entries come from a sample that favours actives as a whole. Values without a mark were called inactive. Cut-off read from the data, not from the text of the source: active = inhibition above about 50%; inactive = the rest.", "data": [{"test": "Leishmania major promastigote growth inhibition, primary screen (AID 1063);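 note: promastigotes grown with compound for 44 hours at 28 °C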", "conditions": "Leishmania major promastigotes, resazurin fluorescence viability; at 10 µM; hits give high values", "values": [{"smiles": "CC1Cc2ccccc2N1C1=CC(=O)CC(C)(C)C1", "note": "(stereo unspecified)", "inhibition": "7.71%"}, {"smiles": "CCC(=O)Nc1ccc(Nc2nc(Cl)nc(Nc3ccc(NC(=O)CC)cc3)n2)cc1", "inhibition": "-6.56%"}, {"smiles": "Cc1c(-c2cccc(Cl)c2)nc2ccccc2c1C(=O)OCC(=O)N(C)C1CCS(=O)(=O)C1", "note": "(stereo unspecified)", "inhibition": "30.9%"}, {"smiles": "O=C(c1cccc(F)c1)N1CCN(c2ccc([N+](=O)[O-])c3cccnc23)CC1", "inhibition": "45.7%"}, {"smiles": "CCNC(=O)CC1C(=O)N(c2ccc(F)cc2)C(=O)N1CCc1sccc1C", "note": "(stereo unspecified)", "inhibition": "-7.58%"}, {"smiles": "COc1ccccc1NC(=O)C1=C(C)Nc2nnnn2C1c1cccc(Br)c1", "note": "(stereo unspecified)", "inhibition": "95.7% (active)"}, {"smiles": "CCN(CC)CCNC(=O)c1sc2ncn(CC(=O)Nc3ccc(C)c(Cl)c3)c(=O)c2c1C", "inhibition": "87.1% (active)"}, {"smiles": "COc1ccc(-c2nnc(SCC(=O)c3ccc4c(c3)OCCO4)o2)cc1", "inhibition": "-4.95%"}, {"smiles": "CN(C)c1nccc(NCc2ccccc2)c1C#N", "inhibition": "-3.1%"}, {"smiles": "COc1ccc(O)c(C(=O)c2cnc3onc(C(C)C)c3c2)c1", "inhibition": "-0.73%"}, {"smiles": "O=C(O)Cc1ccc(NCc2ccccc2Cl)cc1", "inhibition": "-1.01%"}, {"smiles": "COC(=O)C1=C(Nc2ccc(OC)cc2)C=C(C)C(C(=O)OC)C1c1ccc(C)cc1", "note": "(stereo unspecified)", "inhibition": "24.6%"}, {"smiles": "CCCC(c1nnnn1C(C)(C)C)N1CCN(Cc2ccccc2)CC1", "note": "(stereo unspecified)", "inhibition": "-6.34%"}, {"smiles": "COc1ccc(C(=O)NNc2cc(C)nc(NNC(=O)c3ccc(OC)cc3)n2)cc1", "inhibition": "-8.08%"}, {"smiles": "O=c1c([N+](=O)[O-])cccn1Cc1ccc(F)cc1Cl", "inhibition": "13.1%"}, {"smiles": "COn1c(-c2ccc(Cl)cc2Cl)nc2ncccc21", "inhibition": "-6.75%"}, {"smiles": "S=C(NCc1cccs1)Nc1ccc(Cl)cc1", "inhibition": "10.1%"}, {"smiles": "Cc1nnc(SCC(=O)N2CCN(c3ccccc3)CC2)n1-c1ccccc1", "inhibition": "5.01%"}, {"smiles": "Cc1ccccc1Nc1nc(N)nc(CSc2nnc3ccccn23)n1", "inhibition": "-7.89%"}, {"smiles": "NS(=O)(=O)c1ccc(NC(=S)Nc2ccc(Br)c(Cl)c2)cc1", "inhibition": "10.7%"}, {"smiles": "Cc1ccc(CN2CCN(Cc3cccc(C)n3)CC2CCO)cc1", "note": "(stereo unspecified)", "inhibition": "-2.02%"}, {"smiles": "O=C(Cc1c(F)cccc1Cl)Nc1ncc([N+](=O)[O-])s1", "inhibition": "15.8%"}, {"smiles": "CC(=O)Nc1cccc(/C(C)=N/NC(=O)c2c(-c3ccccc3Cl)noc2C)c1", "inhibition": "3.3%"}, {"smiles": "CN(C)CCCn1c(SCCN2C(=O)c3ccccc3C2=O)nc2ccccc2c1=O", "inhibition": "-2.2%"}, {"smiles": "Cc1cc2ccccn2c1C(=O)c1cccc(S(=O)(=O)N2CCOCC2)c1", "inhibition": "15.2%"}, {"smiles": "COc1ccccc1N1CCN(C(=O)c2cn(-c3ccccc3)nc2-c2cccnc2)CC1", "inhibition": "84.2% (active)"}, {"smiles": "CC(NC(=S)Nc1ccc(S(N)(=O)=O)cc1)c1ccc2c(c1)OCO2", "note": "(stereo unspecified)", "inhibition": "70% (active)"}, {"smiles": "CC(C)(C)C(=O)NCCCNc1ccc([N+](=O)[O-])cc1", "inhibition": "-6.51%"}, {"smiles": "Cc1nc(N2CCOCC2)c2c(C)c(C(=O)Nc3ccc(C(F)(F)F)cc3)sc2n1", "inhibition": "58.7% (active)"}, {"smiles": "OC(COc1ccc2ccccc2c1)CN1CCOCC1", "note": "(stereo unspecified)", "inhibition": "59.9% (active)"}, {"smiles": "O=C(CCCCCNC(=O)c1ccccc1)N/N=C/c1ccccc1", "inhibition": "-3.34%"}, {"smiles": "Cc1cccc(N(C(=O)Cc2cccs2)C(C(=O)NC2CCCC2)c2ccsc2)c1", "note": "(stereo unspecified)", "inhibition": "3.72%"}, {"smiles": "Fc1ccccc1/C=C1\\CCCC2=C1Nc1ncnn1C2c1ccccc1F", "note": "(stereo unspecified)", "inhibition": "98.9% (active)"}, {"smiles": "CS(=O)(=O)N(CC(=O)N/N=C/c1ccccn1)c1ccc(Oc2ccccc2)cc1", "inhibition": "32.9%"}, {"smiles": "CCOC(=O)CSc1nnc(-c2ccc([N+](=O)[O-])cc2)o1", "inhibition": "-7%"}, {"smiles": "NC(=O)C1=C[C@H](c2csc3ccccc23)C[C@H](OCc2ccc(CO)cc2)O1", "inhibition": "14.5%"}, {"smiles": "O=C(N1CCCC1)C12CC3CC(C1)CC(C(=O)N1CCCC1)(C3)C2", "inhibition": "-2.33%"}, {"smiles": "Cc1ccc(N=C2NC(=O)c3cccc([N+](=O)[O-])c32)cc1", "inhibition": "-1.43%"}, {"smiles": "O=C(Nc1ccc2c(c1)OCO2)c1ccc(N2C(=O)c3ccccc3C2=O)cc1", "inhibition": "-0.72%"}, {"smiles": "O=C(c1ccccc1)c1ccc2nc(N3CCCCC3)c3nncn3c2c1", "inhibition": "-0.8%"}, {"smiles": "C=C(C)c1cccc(C(C)(C)NC(=O)NCCN(CC)CC)c1", "inhibition": "4.54%"}, {"smiles": "COc1ccc(-c2csc(NC(=O)COC(=O)c3ccc(Br)o3)n2)cc1", "inhibition": "95.2% (active)"}, {"smiles": "COC(=O)C1=C(C)NC(=O)/C1=C/c1ccc(CNS(=O)(=O)c2ccc(C)cc2)o1", "inhibition": "15.8%"}, {"smiles": "O=C(Cc1ccccc1)Nc1cccc(C(=O)N/N=C/c2ccco2)c1", "inhibition": "-0.83%"}, {"smiles": "O=C(CN1CCN(C2CCCCC2)CC1)Nc1ccccc1N1CCCCC1", "inhibition": "10.2%"}, {"smiles": "Cc1cc(C)n2nc(C(=O)N(C)C(c3ccccc3)c3ccccc3)nc2n1", "inhibition": "0.1%"}, {"smiles": "S=C(NCc1ccc(Cl)cc1)NC12CC3CC(CC(C3)C1)C2", "inhibition": "36.3%"}, {"smiles": "O=C(CN1C(=O)/C(=C/c2ccccc2F)Sc2ccccc21)NCc1cccnc1", "inhibition": "19.2%"}, {"smiles": "CCN(CC)S(=O)(=O)c1cc([N+](=O)[O-])ccc1N=Nc1c(O)n(C)c2ccccc12", "inhibition": "65.5% (active)"}, {"smiles": "O=C(CCNS(=O)(=O)c1ccc(Br)s1)NCc1ccccc1Cl", "inhibition": "15.3%"}, {"smiles": "CCOc1ccc(-c2ccc(SCC(=O)N3CCOCC3)nn2)cc1", "inhibition": "-2.79%"}, {"smiles": "CC1=C/C(=N\\OS(=O)(=O)c2ccccc2)C=CC1=O", "inhibition": "100% (active)"}, {"smiles": "Clc1cccc(-c2nc(NCC3CCCO3)c3ccccc3n2)c1", "note": "(stereo unspecified)", "inhibition": "76.4% (active)"}, {"smiles": "C=CCn1c2ccccc2c2nnc(SCc3[nH]c(=O)[nH]c3C(=O)CCCCC(=O)OCC)nc21", "inhibition": "4.8%"}, {"smiles": "CCC(C)(C)c1ccc(OCC(=O)N(C)C)c(C(C)(C)CC)c1", "inhibition": "18.1%"}, {"smiles": "COc1cc(OC)cc(-c2nc3ccccc3c(=O)n2NC(=O)c2cccnc2Cl)c1", "inhibition": "46.3%"}, {"smiles": "CCC(C)NC(=O)c1nn(C)c(=O)c2ccccc12", "note": "(stereo unspecified)", "inhibition": "0.91%"}, {"smiles": "O=C(C1=C[C@H](c2ccc(C(F)(F)F)cc2)C[C@H](OCc2ccc(CO)cc2)O1)N1CCN(Cc2ccccc2)CC1", "inhibition": "25.6%"}, {"smiles": "COc1ccc(Cl)cc1N(CC(=O)N1CCCCC1)S(C)(=O)=O", "inhibition": "-4.47%"}, {"smiles": "COc1cccc(/C=N/Nc2ncc(C(F)(F)F)cc2Cl)c1O", "inhibition": "28.2%"}, {"smiles": "Cc1cc(NC(=O)CSc2nc3c(cc2C#N)CCCCC3)no1", "inhibition": "2.09%"}]}]}
